Data published in the supplement of paper PMC7858590.
Several values for one entry are separate records, joined by “and”; a condition that tells them apart may be missing. Equal values may be shown once. ± gives the standard deviation of the averaged measurements. The full ranking holds about 3,800 compounds; the median of “cell shape (eccentricity) Z-score vs DMSO control” is about 1.1, and the lowest 2% start at about -4.7. This is one part of a sample in which the lowest values are shown more often than they occur.

Each molecule was assayed on human monocyte-derived macrophages (M0) (assay: cell shape (eccentricity) Z-score vs DMSO control; higher = more elongated, M2-like morphology). Conditions: 20 µM; 24 h; macrophage state: M0 (M-CSF).
Procedure: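 Primary human monocyte-derived macrophages (M-CSF differentiated, pooled from 4 donors, 5000 cells/well in 384-well plates) were treated with each compound at 20 uM for 24 h, then fixed and stained with phalloidin/DAPI and imaged on an Opera Phenix (6 fields, about 1000 cells/well). Cell eccentricity was measured with CellProfiler, and a Z-score (t-test) was computed against 4 DMSO control wells in the same row. Negative values mean round (M1-like) cells and positive values mean elongated (M2-like) cells; the paper's hit cutoffs are Z <= -4 (M1) and Z >= 6 (M2). Scale: negative = round, M1-like.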
For `O=C(Nc1ccc([N+](=O)[O-])cc1O)Nc1ccccc1Br`, the “cell shape (Z-score)” value was -4.95 ± 7.5.
For `O=C(Nc1ccc([N+](=O)[O-])cc1Cl)c1cc(Cl)ccc1O`, the “cell shape (Z-score)” value was -4.1 ± 4.2.
For `CC(=O)Nc1ccc(C(=O)Nc2ccccc2N)cc1`, the “cell shape (Z-score)” value was -3.16 ± 2.7.
For `CC1OC(O[C@H]2CC[C@@]3(C)C(CC[C@]4(C)C3CC=C3C5CC(C)(C)CC[C@]5(C(=O)OC5OC(CO)C(OC6OC(CO)C(O)C(O)C6O)C(O)C5O)CC[C@]34C)C2(C)C)C(O)C(O)C1OC1OCC(O)(COC2OCC(O)C(OC3OCC(OC4OCC(O)(CO)C4O)C(O)C3O)C2O)C1O` (some centres undefined), the “cell shape (Z-score)” value was 0.323.
With `O=C(O)c1cccnc1Nc1cccc(C(F)(F)F)c1` the “cell shape (Z-score)” value was 2.97.
`O=c1c(O)c(-c2ccccc2)oc2ccccc12` was tested, and the “cell shape (Z-score)” value was 1.62.
`CNCC[C@@H](Oc1ccccc1C)c1ccccc1` was tested, and the “cell shape (Z-score)” value was 0.617.
For `C=C1C(=O)OC2CC3(C)CCC=C(CO)C3CC12` (centres undefined), the “cell shape (Z-score)” value was -3.71.
For `CC1(C)CC[C@]2(C(=O)O[C@@H]3O[C@H](CO)[C@@H](O)[C@H](O)[C@H]3O)CC[C@]3(C)C(=CCC4[C@@]5(C)C[C@@H](O)[C@H](O)[C@@](C)(CO)C5[C@H](O)C[C@]43C)C2C1` (some centres undefined), the “cell shape (Z-score)” value was 4.82 ± 3.7.
With `Cc1c(Cl)cccc1Nc1ccccc1C(=O)O` the “cell shape (Z-score)” value was 1.66.
In the case of `C[C@@H]1O[C@@H](O[C@@H]2[C@@H](O)[C@H](O[C@@H]3[C@@H](O)[C@@H](O)[C@H](O[C@H]4[C@H](OC(=O)[C@]56CCC(C)(C)C[C@H]5C5=CCC7[C@@]8(C)C[C@H](O)[C@H](O[C@@H]9O[C@H](C(=O)O)[C@@H](O)[C@H](O)[C@H]9O)[C@@](C)(CO)C8[C@H](O)C[C@@]7(C)[C@]5(C)C[C@H]6O)OC[C@H](O)[C@@H]4O)O[C@H]3C)OC[C@H]2O)[C@H](O)[C@H](O)[C@H]1O` (some centres undefined), the “cell shape (Z-score)” value is reported as 0.295.
`Cc1cc(O)c(C)c2c1Oc1c(C)c(O)cc(C)c1C(=O)O2` was tested, and the “cell shape (Z-score)” value was -6.49.
With `C=C1[C@@H](C2=CC(=O)OC2)CC[C@@]2(O)[C@@H]1CC1[C@H]2CC[C@@H]2C[C@@H](O[C@H]3O[C@@H](C)[C@@H](O[C@@H]4O[C@H](CO[C@@H]5O[C@H](CO)[C@@H](O)[C@H](O)[C@H]5O)[C@@H](O)[C@H](O)[C@H]4O)[C@H](OC)[C@H]3O)CC[C@]12C` (some centres undefined) the “cell shape (Z-score)” value was -4.99.
With `COc1nc(N)nc2c1ncn2[C@@H]1O[C@H](CO)[C@@H](O)[C@@H]1O` the “cell shape (Z-score)” value was 0.62 ± 1.5.
In the case of `COc1cc(/C=C/c2cc(O)cc(O[C@@H]3O[C@H](CO)[C@@H](O)[C@H](O)[C@H]3O)c2)ccc1O[C@@H]1O[C@H](CO)[C@@H](O)[C@H](O)[C@H]1O`, the “cell shape (Z-score)” value is reported as 2.22.
`COc1ccc(C(=O)CC2(O)C(=O)Nc3c(Cl)ccc(Cl)c32)cc1` (centres undefined) was tested, and the “cell shape (Z-score)” value was -7.6.
For `Cc1cc(O)cc2oc3cc(O)cc(O)c3c(=O)c12`, the “cell shape (Z-score)” value was -1.58.
With `CC1(C)CC[C@]2(C(=O)O[C@@H]3O[C@H](CO)[C@@H](O)[C@H](O)[C@H]3O)CC[C@]3(C)C(=CCC4[C@@]5(C)C[C@H](O)[C@H](O[C@@H]6O[C@H](C(=O)O)[C@@H](O)[C@H](O)[C@H]6O)[C@@](C)(CO)C5CC[C@]43C)C2C1` (some centres undefined) the “cell shape (Z-score)” value was 0.273.
In the case of `COc1c(-c2coc3cc4c(cc3c2=O)CC(O)C(C)(C)O4)ccc2c1C=CC(C)(C)O2` (centres undefined), the “cell shape (Z-score)” value is reported as -0.764.
For `CC(O)CCCc1cc(O)cc(O[C@@H]2O[C@H](CO)[C@@H](O)[C@H](O)[C@H]2O)c1` (some centres undefined), the “cell shape (Z-score)” value was 0.302.
For `CC(=O)O[C@H]1C[C@@H](OC(C)=O)C(C)(C)C2C[C@@H](OC(C)=O)[C@]3(C)C(CC[C@@]4(C)[C@H](c5ccoc5)OC(=O)[C@H]5O[C@]543)[C@]21C` (some centres undefined), the “cell shape (Z-score)” value was -2.55.
In the case of `CCN1CCN(c2cc3c(cc2F)c(=O)c(C(=O)O)cn3C2CC2)CC1`, the “cell shape (Z-score)” value is reported as -0.0252.
With `CCCCCCCCCCCCCCCCCCc1ccc(C(=O)C=CC(=O)O)cc1` the “cell shape (Z-score)” value was 0.47.
In the case of `C=C1CCC2C(CC2(C)C)C(=O)CCC1O` (centres undefined), the “cell shape (Z-score)” value is reported as -1.93.
With `CC(CN(C)C)CN1c2ccccc2Sc2ccccc21` (centres undefined) the “cell shape (Z-score)” value was -1.29.
`C[C@@H](Oc1cc(-n2cnc3ccc(CN4CCN(C)CC4)cc32)sc1C(N)=O)c1ccccc1C(F)(F)F` was tested, and the “cell shape (Z-score)” value was 3.02.
For `Cc1cc2nc3c(=O)[nH]c(=O)nc-3n(C[C@@H](O)[C@@H](O)[C@@H](O)CO)c2cc1C`, the “cell shape (Z-score)” value was 0.422.
`COC1=C(N)C(=O)c2nc(-c3nc(C(=O)O)c(C)c(-c4ccc(OC)c(OC)c4O)c3N)ccc2C1=O` was tested, and the “cell shape (Z-score)” value was 0.0737.
In the case of `Cc1cc(C(C)(C)CC(C)(C)C)ccc1OCCOCC[N+](C)(C)Cc1ccccc1`, the “cell shape (Z-score)” value is reported as -4.7.
For `CCCSc1ccc2[nH]c(NC(=O)OC)nc2c1`, the “cell shape (Z-score)” value was -3.67.
With `C[C@@H]1O[C@@H](O[C@H]2[C@H](OC(=O)[C@]34CCC(C)(C)C[C@H]3C3=CCC5[C@@]6(C)C[C@H](O)[C@H](O[C@@H]7O[C@H](C(=O)O)[C@@H](O)[C@H](O)[C@H]7O)[C@@](C)(CO)C6[C@H](O)C[C@@]5(C)[C@]3(C)C[C@H]4O)O[C@@H](CO)[C@@H]2O)[C@H](O)[C@H](O)[C@H]1O[C@@H]1OC[C@@H](O)[C@H](O[C@H]2OC[C@](O)(CO)[C@H]2O)[C@H]1O` (some centres undefined) the “cell shape (Z-score)” value was -10.1.
With `Cc1cccc(C)c1NC(=O)C[N+](C)(C)C` the “cell shape (Z-score)” value was -4.98.
With `C[C@@H]1CN(CC(=O)Nc2ccc3c(c2)Cc2cccc(-c4cc(=O)cc(N5CCOCC5)o4)c2S3)C[C@H](C)O1` the “cell shape (Z-score)” value was 4.22.
`CC1(C)CCC(CN2CCN(c3ccc(C(=O)NS(=O)(=O)c4ccc(NCC5CCOCC5)c([N+](=O)[O-])c4)c(Oc4cnc5[nH]ccc5c4)c3)CC2)=C(c2ccc(Cl)cc2)C1` was tested, and the “cell shape (Z-score)” value was 6.74.
In the case of `OCc1ccc(-c2ccc(-c3ccc(CO)s3)o2)s1`, the “cell shape (Z-score)” value is reported as -3.3 and -5.19.
For `CON=C(C(=O)NC1C(=O)N2C(C(=O)O)=C(CSc3nc(=O)c(=O)[nH]n3C)CSC12)c1csc(N)n1` (centres undefined), the “cell shape (Z-score)” value was -0.265.
For `C[C@H](NC(=O)/C(C#N)=C/c1ccc(O)c(O)c1)c1ccccc1`, the “cell shape (Z-score)” value was -2.26.
For `COc1cc2c(cc1-c1coc3c4c(ccc3c1=O)OC(C)(C)C=C4)OCO2`, the “cell shape (Z-score)” value was -5.49.
With `CC1(C)C2CC[C@]3(C)C(C(=O)C=C4[C@H]5C[C@@](C)(C(=O)O)CC[C@]5(C)CC[C@]43C)[C@@]2(C)CC[C@@H]1O` (some centres undefined) the “cell shape (Z-score)” value was 0.344.
With `O=C(CCCN1CCC(O)(c2cccc(C(F)(F)F)c2)CC1)c1ccc(F)cc1` the “cell shape (Z-score)” value was -0.261.
With `C#CC1(OCC(O)CN2CCN(c3ccccc3OC)CC2)CCCCC1` (centres undefined) the “cell shape (Z-score)” value was -0.311.
With `CC1OC(OC2C(O)C(CO)OC(O[C@H]3CC[C@@]4(C)C(CC[C@]5(C)C4CC=C4C6CC(C)(C)CC[C@]6(C(=O)OC6OCC(OC7OCC(O)C(O)C7O)C(O)C6O)CC[C@]45C)C3(C)C)C2O)C(O)C(OC2OCC(O)(CO)C2O)C1O` (some centres undefined) the “cell shape (Z-score)” value was -0.504.
With `CC1OC(OC2C(CO)OC(OC(=O)[C@]34CCC(C)(C)CC3C3=CCC5[C@@]6(C)CC[C@H](OC7OC(C)C(OC8OCC(O)(COC9OCC(O)C(OC%10OCC(OC%11OCC(O)(CO)C%11O)C(O)C%10O)C9O)C8O)C(O)C7O)C(C)(C)C6CC[C@@]5(C)[C@]3(C)CC4)C(O)C2O)C(O)C(O)C1O` (some centres undefined) the “cell shape (Z-score)” value was 2.74.
In the case of `CCC(=O)OCC1=CCCC2C1(C)CCC(C)C2(C)CCC(C)CC(=O)O` (centres undefined), the “cell shape (Z-score)” value is reported as 0.255.
In the case of `C=C1C(=O)O[C@H]2[C@H]1CC/C(C)=C/CC[C@@]1(C)O[C@@H]21`, the “cell shape (Z-score)” value is reported as -3.88.
With `COC(=O)C1=CO[C@@H](O[C@@H]2O[C@H](CO)[C@@H](O)[C@H](O)[C@H]2O)[C@H]2[C@@H]1C=CC21C=C([C@H](C)O)C(=O)O1` (some centres undefined) the “cell shape (Z-score)” value was 2.96.
With `C/C=C(/C)C(=O)O[C@H]1C=C(C)C[C@H](OC(=O)c2ccc(O)cc2)C2[C@](O)(C(C)C)CC[C@@]21C` (some centres undefined) the “cell shape (Z-score)” value was -3.37.
`C=C1CC[C@@H]2[C@](C)(CO)[C@H](O)CC[C@@]2(C)[C@@H]1CC(O)C1=CCOC1=O` (some centres undefined) was tested, and the “cell shape (Z-score)” value was -2.2 ± 3.4.
`C=C1C(=O)O[C@@H]2[C@H]3O[C@]3(C)CC/C=C(/C)CC[C@@H]12` was tested, and the “cell shape (Z-score)” value was -9.25.
`CC(C)C12CC1C(C)(O[C@@H]1O[C@H](CO)[C@@H](O)[C@H](O)[C@H]1O)CC2=O` (some centres undefined) was tested, and the “cell shape (Z-score)” value was 1.52.
In the case of `CC(C)(C)c1ccc(S(=O)(=O)NCc2ccc(C(=O)Nc3cccnc3)cc2)cc1`, the “cell shape (Z-score)” value is reported as 1.14.
With `CS(=O)c1ccc(-c2nc(-c3ccc(F)cc3)c(-c3ccncc3)[nH]2)cc1` (centres undefined) the “cell shape (Z-score)” value was 3.26.
With `Cc1cc(O)c2c(c1)C(=O)c1cccc(O)c1C2=O` the “cell shape (Z-score)” value was 3.93.
With `COc1cc(/C=C/C(=O)O[C@H]2CC[C@]34CC35CC[C@]3(C)[C@@H](C(C)CCC=C(C)C)CC[C@@]3(C)C5CCC4C2(C)C)ccc1O` (some centres undefined) the “cell shape (Z-score)” value was -1.25.
In the case of `O=C1c2ccccc2-c2nc3nonc3nc21`, the “cell shape (Z-score)” value is reported as -6.25.
With `COc1cc(OC2OC(COC3OCC(O)(CO)C3O)C(O)C(O)C2O)c2c(-c3ccc(O)c(O)c3)cc(=O)oc2c1` (centres undefined) the “cell shape (Z-score)” value was -0.273.
`OCCOCCN1CCN(C2=Nc3ccccc3Sc3ccccc32)CC1` was tested, and the “cell shape (Z-score)” value was 2.19.
For `C=C1C(=O)O[C@@H]2[C@H]3C(=C)[C@@H](O[C@@H]4O[C@H](CO)[C@@H](O)[C@H](O)[C@H]4O)C[C@H]3C(=C)C[C@@H](O)[C@@H]12`, the “cell shape (Z-score)” value was 2.36.
With `CCOC(=O)C1C(=O)C(=O)Nc2ccccc21` (centres undefined) the “cell shape (Z-score)” value was 2.09.
